Measurements as given in publication PMC7862700, “An all-to-all approach to the identification of sequence-specific readers for epigenetic DNA modifications on cytosine”.

Tests used:
Assay in all cases: DAPPL (digital affinity profiling via proximity ligation, sequencing); 10 mM Tris-HCl pH 7.5, 50 mM NaCl, 1 mM DTT, 4% glycerol, room temperature, 30 min; GST-TFs on glutathione beads, 16-mer random dsDNA library, 0.1% formaldehyde crosslink after washing; high values mean tight binding
Conditions in all cases: protein: recombinant; tags: N-terminal GST; dsDNA, one strand shown
FLI1 = molecular target: T1, FLI1 (Homo sapiens, UniProt Q01543 1-452)
T1 sequence: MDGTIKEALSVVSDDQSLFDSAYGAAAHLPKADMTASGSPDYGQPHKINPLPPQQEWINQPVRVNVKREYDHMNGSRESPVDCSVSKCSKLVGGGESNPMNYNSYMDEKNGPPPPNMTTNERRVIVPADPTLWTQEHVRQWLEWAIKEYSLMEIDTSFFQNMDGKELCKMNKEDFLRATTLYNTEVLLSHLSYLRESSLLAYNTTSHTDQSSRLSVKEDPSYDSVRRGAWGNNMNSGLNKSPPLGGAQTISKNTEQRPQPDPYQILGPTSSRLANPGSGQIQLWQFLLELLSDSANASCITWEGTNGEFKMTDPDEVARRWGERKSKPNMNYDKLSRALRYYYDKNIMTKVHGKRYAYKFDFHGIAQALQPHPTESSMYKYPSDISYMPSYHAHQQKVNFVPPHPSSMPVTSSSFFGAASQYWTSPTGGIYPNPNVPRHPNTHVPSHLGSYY
In short: (§1)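 Pools were built from human transcription factors expressed in yeast as GST fusions, captured on glutathione beads and DNA-barcoded, along with a tag-only sample. Incubation with 200 nmole of a 16-mer random double-stranded DNA library lasted 30 min at room temperature in Tris/NaCl/DTT/glycerol buffer, and was followed by washing, 0.1% formaldehyde crosslinking, proximity ligation, PCR amplification and Illumina NextSeq500 sequencing. Binding signal is the quotient of each hexamer's read frequency for a factor and its frequency for the tag-only sample.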

GABPA = molecular target: T2, GABPA (Homo sapiens, UniProt Q06546 1-454)
T2 sequence: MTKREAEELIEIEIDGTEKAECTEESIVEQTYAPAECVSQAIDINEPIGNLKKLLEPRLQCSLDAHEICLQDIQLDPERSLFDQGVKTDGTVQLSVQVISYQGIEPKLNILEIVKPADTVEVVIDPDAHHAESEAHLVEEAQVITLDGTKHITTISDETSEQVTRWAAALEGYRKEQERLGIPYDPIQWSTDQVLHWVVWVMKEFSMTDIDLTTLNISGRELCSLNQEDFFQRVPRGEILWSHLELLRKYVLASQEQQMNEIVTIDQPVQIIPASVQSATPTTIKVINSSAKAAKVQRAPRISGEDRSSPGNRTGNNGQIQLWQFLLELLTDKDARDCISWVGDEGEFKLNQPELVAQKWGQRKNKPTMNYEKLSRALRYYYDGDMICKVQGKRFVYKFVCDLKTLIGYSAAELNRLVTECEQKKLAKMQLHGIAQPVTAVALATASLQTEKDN
In short: as §1

ERG = molecular target: T3, ERG (Homo sapiens, UniProt P11308 1-479)
T3 sequence: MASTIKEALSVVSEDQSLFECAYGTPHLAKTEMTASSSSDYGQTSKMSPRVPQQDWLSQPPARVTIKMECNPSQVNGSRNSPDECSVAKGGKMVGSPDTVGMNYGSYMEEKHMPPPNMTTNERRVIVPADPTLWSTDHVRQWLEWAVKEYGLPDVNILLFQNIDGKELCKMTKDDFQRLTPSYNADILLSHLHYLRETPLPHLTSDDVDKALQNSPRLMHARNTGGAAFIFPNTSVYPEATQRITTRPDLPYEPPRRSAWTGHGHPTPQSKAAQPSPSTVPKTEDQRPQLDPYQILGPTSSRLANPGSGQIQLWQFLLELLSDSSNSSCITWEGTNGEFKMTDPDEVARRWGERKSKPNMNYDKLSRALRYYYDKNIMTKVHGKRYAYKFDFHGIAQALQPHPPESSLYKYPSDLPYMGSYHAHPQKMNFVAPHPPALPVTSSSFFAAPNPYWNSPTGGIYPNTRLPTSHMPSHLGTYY
In short: as §1

ELF1 = ELF1 (Homo sapiens, UniProt P32519 1-619)
In short: as §1

EHF = molecular target: T4, EHF (Homo sapiens, UniProt Q9NZC4 1-300)
T4 sequence: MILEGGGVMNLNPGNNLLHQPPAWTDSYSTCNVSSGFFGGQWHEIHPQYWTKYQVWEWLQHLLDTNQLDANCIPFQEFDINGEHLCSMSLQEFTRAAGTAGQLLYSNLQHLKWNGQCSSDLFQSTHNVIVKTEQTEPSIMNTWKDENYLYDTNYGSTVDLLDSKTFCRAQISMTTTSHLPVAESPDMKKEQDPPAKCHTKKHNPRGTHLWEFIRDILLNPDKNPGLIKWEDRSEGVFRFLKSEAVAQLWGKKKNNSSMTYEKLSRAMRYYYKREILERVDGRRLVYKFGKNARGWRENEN
In short: as §1

SPIB = SPIB (Homo sapiens, UniProt Q01892 1-262)
In short: as §1

ELK3 = molecular target: T5, ELK3 (Homo sapiens, UniProt P41970 1-407)
T5 sequence: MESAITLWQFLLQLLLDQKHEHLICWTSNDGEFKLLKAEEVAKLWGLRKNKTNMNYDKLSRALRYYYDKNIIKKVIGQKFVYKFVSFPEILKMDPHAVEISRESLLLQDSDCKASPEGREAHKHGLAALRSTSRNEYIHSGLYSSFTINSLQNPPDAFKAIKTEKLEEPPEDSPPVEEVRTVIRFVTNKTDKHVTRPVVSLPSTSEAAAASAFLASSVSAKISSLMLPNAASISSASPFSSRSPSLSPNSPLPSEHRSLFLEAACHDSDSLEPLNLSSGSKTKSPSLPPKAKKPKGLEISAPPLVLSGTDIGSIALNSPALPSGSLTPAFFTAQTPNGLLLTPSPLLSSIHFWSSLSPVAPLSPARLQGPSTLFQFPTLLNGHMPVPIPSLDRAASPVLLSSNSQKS
In short: as §1

ETV5 = ETV5 (Homo sapiens, UniProt P41161 1-510)
In short: as §1

ELF4 = ELF4 (Homo sapiens, UniProt Q99607 1-663)
In short: as §1

ELF3 = molecular target: T6, ELF3 (Homo sapiens, UniProt P78545 1-371)
T6 sequence: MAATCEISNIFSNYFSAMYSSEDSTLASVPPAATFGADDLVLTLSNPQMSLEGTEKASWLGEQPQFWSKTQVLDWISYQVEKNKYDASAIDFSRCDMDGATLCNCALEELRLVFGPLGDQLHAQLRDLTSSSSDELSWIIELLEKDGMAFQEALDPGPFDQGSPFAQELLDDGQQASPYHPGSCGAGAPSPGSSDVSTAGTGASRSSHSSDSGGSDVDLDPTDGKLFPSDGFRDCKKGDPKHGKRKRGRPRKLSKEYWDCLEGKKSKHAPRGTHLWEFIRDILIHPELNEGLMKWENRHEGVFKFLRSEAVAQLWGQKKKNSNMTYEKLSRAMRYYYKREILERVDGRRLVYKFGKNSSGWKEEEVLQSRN
In short: as §1

ETV1 = ETV1 (Homo sapiens, UniProt P50549 1-477)
In short: as §1

ERF = molecular target: T7, ERF (Homo sapiens, UniProt P50548 1-548)
T7 sequence: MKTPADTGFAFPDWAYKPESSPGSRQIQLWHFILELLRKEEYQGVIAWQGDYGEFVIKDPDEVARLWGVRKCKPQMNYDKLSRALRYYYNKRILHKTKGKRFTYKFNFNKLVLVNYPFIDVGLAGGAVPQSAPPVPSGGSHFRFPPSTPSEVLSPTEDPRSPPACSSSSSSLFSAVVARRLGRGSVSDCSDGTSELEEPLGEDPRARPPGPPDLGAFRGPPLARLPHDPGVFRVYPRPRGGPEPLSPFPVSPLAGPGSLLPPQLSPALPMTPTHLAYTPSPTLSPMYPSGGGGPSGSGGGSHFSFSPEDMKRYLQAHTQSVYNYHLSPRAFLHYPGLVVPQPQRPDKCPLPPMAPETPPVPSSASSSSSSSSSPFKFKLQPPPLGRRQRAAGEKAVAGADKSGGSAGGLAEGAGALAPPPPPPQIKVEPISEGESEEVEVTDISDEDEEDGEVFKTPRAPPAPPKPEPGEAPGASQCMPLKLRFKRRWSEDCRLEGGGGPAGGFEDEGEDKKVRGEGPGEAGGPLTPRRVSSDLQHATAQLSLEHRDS
In short: as §1

ETV3L = molecular target: T8, ETV3L (Homo sapiens, UniProt Q6ZN32 1-361)
T8 sequence: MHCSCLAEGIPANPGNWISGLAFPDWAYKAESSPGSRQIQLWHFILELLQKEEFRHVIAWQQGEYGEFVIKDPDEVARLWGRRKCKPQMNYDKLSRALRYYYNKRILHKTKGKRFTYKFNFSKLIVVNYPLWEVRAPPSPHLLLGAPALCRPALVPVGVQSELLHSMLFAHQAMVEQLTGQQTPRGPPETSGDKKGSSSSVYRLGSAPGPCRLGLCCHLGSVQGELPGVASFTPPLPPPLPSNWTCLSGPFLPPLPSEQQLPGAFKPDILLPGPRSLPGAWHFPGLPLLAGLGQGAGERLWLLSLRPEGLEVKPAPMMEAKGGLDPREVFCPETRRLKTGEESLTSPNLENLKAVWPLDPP
In short: as §1

ETS2 = molecular target: T9, ETS2 (Homo sapiens, UniProt P15036 1-469)
T9 sequence: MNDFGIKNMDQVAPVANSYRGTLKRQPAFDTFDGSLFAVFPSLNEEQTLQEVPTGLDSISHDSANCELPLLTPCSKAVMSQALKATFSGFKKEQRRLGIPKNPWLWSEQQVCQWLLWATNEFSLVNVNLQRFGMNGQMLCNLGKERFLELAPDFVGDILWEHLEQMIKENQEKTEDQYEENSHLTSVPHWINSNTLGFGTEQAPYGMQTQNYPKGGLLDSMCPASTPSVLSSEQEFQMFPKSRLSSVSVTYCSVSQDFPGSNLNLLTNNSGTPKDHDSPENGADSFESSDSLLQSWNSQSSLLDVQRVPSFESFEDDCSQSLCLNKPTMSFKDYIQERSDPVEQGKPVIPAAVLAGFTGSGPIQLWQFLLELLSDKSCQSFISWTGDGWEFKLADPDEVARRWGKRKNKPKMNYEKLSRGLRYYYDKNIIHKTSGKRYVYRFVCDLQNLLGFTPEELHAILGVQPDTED
In short: as §1

ETV7 = molecular target: T10, ETV7 (Homo sapiens, UniProt Q9Y603 1-341)
T10 sequence: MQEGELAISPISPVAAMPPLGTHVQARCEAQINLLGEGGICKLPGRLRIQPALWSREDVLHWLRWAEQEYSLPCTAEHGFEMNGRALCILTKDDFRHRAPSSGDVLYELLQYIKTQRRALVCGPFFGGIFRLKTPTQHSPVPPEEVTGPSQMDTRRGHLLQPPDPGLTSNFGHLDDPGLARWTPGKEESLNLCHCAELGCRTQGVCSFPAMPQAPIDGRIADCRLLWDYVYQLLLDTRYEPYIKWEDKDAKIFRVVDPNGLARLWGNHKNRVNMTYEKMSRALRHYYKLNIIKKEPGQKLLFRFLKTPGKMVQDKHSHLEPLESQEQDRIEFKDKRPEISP
In short: as §1

ETV3 = molecular target: T11, ETV3 (Homo sapiens, UniProt P41162-2 1-143)
T11 sequence: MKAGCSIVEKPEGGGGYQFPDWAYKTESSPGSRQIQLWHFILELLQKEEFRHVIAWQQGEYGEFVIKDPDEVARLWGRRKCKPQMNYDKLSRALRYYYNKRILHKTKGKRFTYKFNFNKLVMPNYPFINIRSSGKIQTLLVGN
In short: as §1

Chain of ELF4 (Q99607 whole entry): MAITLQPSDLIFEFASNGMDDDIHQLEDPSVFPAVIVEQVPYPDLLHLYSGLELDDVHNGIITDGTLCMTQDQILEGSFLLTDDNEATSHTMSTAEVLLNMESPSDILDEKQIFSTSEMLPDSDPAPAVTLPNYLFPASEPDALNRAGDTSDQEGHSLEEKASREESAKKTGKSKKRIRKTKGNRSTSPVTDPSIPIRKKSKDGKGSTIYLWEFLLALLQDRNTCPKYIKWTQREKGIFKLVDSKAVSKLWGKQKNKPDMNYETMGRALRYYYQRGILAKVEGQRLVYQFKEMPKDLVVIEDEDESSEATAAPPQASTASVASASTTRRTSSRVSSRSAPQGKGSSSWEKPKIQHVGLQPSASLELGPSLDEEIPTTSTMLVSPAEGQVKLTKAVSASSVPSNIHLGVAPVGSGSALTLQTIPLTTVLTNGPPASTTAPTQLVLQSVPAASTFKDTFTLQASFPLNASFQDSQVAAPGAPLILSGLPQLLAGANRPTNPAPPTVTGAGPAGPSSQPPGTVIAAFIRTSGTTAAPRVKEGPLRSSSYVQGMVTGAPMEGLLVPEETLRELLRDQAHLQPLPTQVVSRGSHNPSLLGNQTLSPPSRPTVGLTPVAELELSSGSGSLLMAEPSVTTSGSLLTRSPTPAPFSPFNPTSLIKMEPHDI
Chain of ELF1 (P32519 whole entry): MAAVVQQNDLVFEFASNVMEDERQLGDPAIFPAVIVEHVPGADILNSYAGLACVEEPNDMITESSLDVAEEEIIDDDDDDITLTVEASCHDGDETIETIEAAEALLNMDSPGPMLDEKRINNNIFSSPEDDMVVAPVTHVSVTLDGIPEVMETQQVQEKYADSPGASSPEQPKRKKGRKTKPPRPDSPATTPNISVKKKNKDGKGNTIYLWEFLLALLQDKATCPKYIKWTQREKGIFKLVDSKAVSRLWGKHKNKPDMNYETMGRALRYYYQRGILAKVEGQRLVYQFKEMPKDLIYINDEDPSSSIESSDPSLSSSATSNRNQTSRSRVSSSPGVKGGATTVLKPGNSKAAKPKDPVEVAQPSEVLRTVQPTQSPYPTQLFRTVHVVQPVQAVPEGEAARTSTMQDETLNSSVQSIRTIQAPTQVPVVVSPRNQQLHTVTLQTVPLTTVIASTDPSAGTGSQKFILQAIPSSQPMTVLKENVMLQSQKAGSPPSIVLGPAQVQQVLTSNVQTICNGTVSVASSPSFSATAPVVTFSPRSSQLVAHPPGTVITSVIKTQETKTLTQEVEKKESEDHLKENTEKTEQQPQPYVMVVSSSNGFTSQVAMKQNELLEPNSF
Chain of ETV1 (P50549 whole entry): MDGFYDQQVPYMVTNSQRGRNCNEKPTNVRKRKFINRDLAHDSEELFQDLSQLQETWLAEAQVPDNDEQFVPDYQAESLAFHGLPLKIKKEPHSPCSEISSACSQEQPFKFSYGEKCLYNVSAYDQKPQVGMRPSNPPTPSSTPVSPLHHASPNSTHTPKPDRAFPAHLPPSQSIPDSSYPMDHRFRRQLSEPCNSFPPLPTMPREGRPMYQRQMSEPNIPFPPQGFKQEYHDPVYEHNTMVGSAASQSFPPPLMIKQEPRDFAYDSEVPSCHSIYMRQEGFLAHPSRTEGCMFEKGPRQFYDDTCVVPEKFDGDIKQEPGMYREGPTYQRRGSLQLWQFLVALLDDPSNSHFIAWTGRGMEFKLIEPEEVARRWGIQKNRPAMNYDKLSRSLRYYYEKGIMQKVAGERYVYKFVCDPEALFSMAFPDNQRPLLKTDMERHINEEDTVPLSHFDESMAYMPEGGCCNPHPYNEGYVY
Chain of SPIB (Q01892 whole entry): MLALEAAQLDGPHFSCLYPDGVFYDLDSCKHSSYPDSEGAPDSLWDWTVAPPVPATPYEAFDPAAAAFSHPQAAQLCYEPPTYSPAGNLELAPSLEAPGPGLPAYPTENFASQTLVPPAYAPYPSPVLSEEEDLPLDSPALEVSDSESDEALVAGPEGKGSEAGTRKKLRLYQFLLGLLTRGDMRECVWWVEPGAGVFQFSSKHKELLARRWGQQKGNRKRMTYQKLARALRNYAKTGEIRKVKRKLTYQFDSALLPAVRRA
Chain of ETV5 (P41161 whole entry): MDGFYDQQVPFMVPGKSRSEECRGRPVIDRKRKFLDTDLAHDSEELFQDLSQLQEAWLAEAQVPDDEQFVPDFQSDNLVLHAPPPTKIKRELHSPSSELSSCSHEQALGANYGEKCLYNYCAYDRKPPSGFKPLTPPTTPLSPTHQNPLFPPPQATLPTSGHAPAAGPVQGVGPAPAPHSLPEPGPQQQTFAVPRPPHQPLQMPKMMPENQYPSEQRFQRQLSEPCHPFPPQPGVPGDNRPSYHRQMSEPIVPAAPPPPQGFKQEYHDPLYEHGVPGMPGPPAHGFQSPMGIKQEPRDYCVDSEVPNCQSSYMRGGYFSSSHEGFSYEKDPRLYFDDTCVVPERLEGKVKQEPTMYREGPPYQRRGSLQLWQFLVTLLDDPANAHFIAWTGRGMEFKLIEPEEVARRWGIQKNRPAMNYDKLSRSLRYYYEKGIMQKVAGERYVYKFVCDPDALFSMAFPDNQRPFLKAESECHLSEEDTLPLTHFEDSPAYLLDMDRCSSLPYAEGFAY

For TCGCTG, the binding signal (FLI1) was 1.02 fold enrichment (6-mer frequency, TF over GST control), the binding signal (GABPA) was 1.01 fold enrichment (6-mer frequency, TF over GST control) and the binding signal (ERG) was 1.02 fold enrichment (6-mer frequency, TF over GST control). The binding signal (ELF1) was 1.05 fold enrichment (6-mer frequency, TF over GST control), the binding signal (EHF) was 1.1 fold enrichment (6-mer frequency, TF over GST control) and the binding signal (SPIB) was 1.22 fold enrichment (6-mer frequency, TF over GST control). The binding signal (ELK3) was 1.23 fold enrichment (6-mer frequency, TF over GST control), the binding signal (ETV5) was 1.11 fold enrichment (6-mer frequency, TF over GST control) and the binding signal (ELF4) was 1.05 fold enrichment (6-mer frequency, TF over GST control). For the same sequence, the binding signal (ELF3) was 1.12 fold enrichment (6-mer frequency, TF over GST control), the binding signal (ETV1) was 1.15 fold enrichment (6-mer frequency, TF over GST control) and the binding signal (ERF) was 1.16 fold enrichment (6-mer frequency, TF over GST control). For the same sequence, the binding signal (ETV3L) was 1.05 fold enrichment (6-mer frequency, TF over GST control), the binding signal (ETS2) was 1.12 fold enrichment (6-mer frequency, TF over GST control) and the binding signal (ETV7) was 1.06 fold enrichment (6-mer frequency, TF over GST control). For the same sequence, the binding signal (ETV3) was 1.13 fold enrichment (6-mer frequency, TF over GST control).
